# Test results taken from PubChem BioAssay AID602393 (Broad Institute, 2012).
# In all, about 350,000 compounds went through this assay and about 7,000 (2%) were called active. Cut-off read from the data, not from the text of the source: active = activation above about 40%; inconclusive = no clear call, values can overlap the other calls; inactive = below that. Shown is part of a subset that was picked to be rich in actives.
# Assay: raisers of Bmi1 knock-in reporter signal – mouse ES cells, Bmi1 luciferase knock-in, single point, esBAF inhibitor project, primary screen (AID 602393);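 note: 0% = median of the plate's neutral control wells and 100% = double that signal; a rise in the Bmi1 reporter signal indicates esBAF inhibition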
# Details: 24 h, at 12.5 µM, hits give high values, 100% = twice the neutral-well signal
row,SMILES,reporter increase
1,CO[C@H]1CC[C@@H]2CCOc3c(C#N)cccc3C(=O)N(C)C[C@@H](OC)[C@H](C)C(=O)N(C)C[C@H]1O2,3.07% (inactive)
2,Cc1ccc(OCc2cc(C(=O)N(C)CCc3ccccc3)no2)cc1C,71.6% (active)
3,CNC(=O)c1sc(NCc2ccccc2OC)nc1C,10% (inactive)
4,CC(OC(=O)CN1C(=O)COc2ccccc21)C(=O)NCc1ccc(F)cc1 (configuration not stated),-4.32% (inactive)
5,CC(OC(=O)c1c(F)cccc1F)C(=O)NCCC1=CCCCC1 (configuration not stated),-1.99% (inactive)
6,CCCc1cc(C(=O)N2CCCC(CO)(CCCc3ccccc3)C2)n(C)n1 (configuration not stated),9.89% (inactive)
7,C[C@@H](NC(=O)C[C@H]1CC[C@H](NS(=O)(=O)c2cccc(F)c2)[C@H](CO)O1)c1ccccc1,-2.73% (inactive)
8,CN1CCN(C(=O)C[C@H]2C[C@H]3c4cc(NC(=O)Nc5ccccc5F)ccc4O[C@H]3[C@H](CO)O2)CC1,2.41% (inactive)
9,COc1ccc(Cc2nnc(NC(=O)Cc3cccs3)s2)cc1,-12.5% (inactive)
10,COc1cc(/C=C(\C#N)c2nc3ccccc3[nH]2)ccc1O,54.9% (active)
11,CCCNC(=O)NC[C@H]1[C@H](c2ccc(C3=CCCCC3)cc2)[C@H](CO)N1C(C)=O,-2.67% (inactive)
12,COc1ccc(NC(=O)N(C)C[C@@H]2OCCCC[C@H](C)Oc3ccc(NS(=O)(=O)c4c(C)noc4C)cc3C(=O)N([C@@H](C)CO)C[C@@H]2C)cc1,10.5% (inactive)
13,CCNC(=O)C[C@@H]1CC[C@H]2[C@@H](COC[C@@H](O)CN2C(=O)c2cc(Cl)cc(Cl)c2)O1,-3.54% (inactive)
14,CSc1ccccc1OCc1cc(C(=O)N(C)CCc2c(C)n[nH]c2C)no1,-2.74% (inactive)
15,COc1ccc(N=Cc2c(O)[nH]c3ccccc23)cc1OC,73.5% (active)
16,Cc1ccc(C(=O)Nc2ccc3c(c2)OCCO3)cc1S(=O)(=O)N1CCOCC1,70.5% (active)
17,COc1ccccc1C(=O)Nc1ccc2c(c1)C(=O)N(C)C[C@@H](OC)[C@@H](C)CN(CC1CC1)[C@@H](C)CO2,2.64% (inactive)
18,O=C(C1CCC(=O)N(C2CC2)C1)N1CCN(c2ccc(Cl)cc2)CC1 (configuration not stated),-7.88% (inactive)
19,COc1ccccc1C(=O)N1C[C@H]2[C@@H](c3ccccc31)[C@H](CO)N2C(=O)C1CC1,-3.8% (inactive)
20,CN1C[C@H]2[C@@H](c3ccccc31)[C@@H](CO)N2C(=O)Nc1ccccc1,3.76% (inactive)
21,O=C(C[C@@H]1C[C@@H]2c3cc(NC(=O)C4CCOCC4)ccc3O[C@@H]2[C@@H](CO)O1)NC1CCCCC1,5.22% (inactive)

row,SMILES,reporter increase
1,O=C(COC(=O)c1ccccc1C(=O)c1ccccc1)c1ccco1,-5.33% (inactive)
2,Cc1ccccc1OCC(=O)Nc1ccc2c(c1)ncn2C,68.1% (active)
3,O=C(Nc1ccc2ccccc2c1[N+](=O)[O-])c1ccccc1,114% (active)
4,COc1ccc(NC2=CC(=S)NC(C)(C)C2)cc1,1.51% (inactive)
5,Cc1ccc(S(=O)(=O)/N=C(\N)c2ccc(F)cc2)cc1,13.3% (inactive)
6,CCCN1[C@H](C(=O)NCC)[C@@H](CO)[C@@H]2Cn3c(ccc(C4=CCCC4)c3=O)[C@@H]21,-2.59% (inactive)
7,COc1cccc(CNc2nc3nc4c(c(=O)n3[nH]2)CCC4)c1,-1.38% (inactive)
8,O=C(NCc1ccccc1)C1CCN(C(=O)Cc2ccccc2)CC1,1.43% (inactive)
9,O=C(CSc1nc2ccccc2o1)N/N=C/c1ccccc1C(=O)O,28.5% (inactive)
10,CCCn1nnc(NC(=O)COc2ccc(CC)cc2)n1,-6.66% (inactive)
11,Nc1nc(COC(=O)CCC(=O)c2ccc(Cl)cc2)nc(Nc2ccccc2)n1,-2.01% (inactive)
12,CSc1ccccc1OCc1cc(C(=O)N2C[C@H]3CC[C@H]2C3)no1,87.7% (active)
13,O=C(Nc1ccncc1)c1cc2ccccc2o1,75.6% (active)
14,Cc1csc(NC(=O)Nc2ccccc2[N+](=O)[O-])n1,60.4% (active)
15,C[C@@H](O)C#Cc1ccc2c(c1)O[C@@H](CN(C)C)[C@@H](C)CN([C@@H](C)CO)S2(=O)=O,-2.61% (inactive)
16,C[C@H](CO)N1C[C@H](C)[C@@H](CN(C)Cc2ccccc2C(F)(F)F)OCc2cn(nn2)CCCC1=O,-1.8% (inactive)
17,CCCNC(=O)N[C@H]1C=C[C@@H](CC(=O)NC2CCCCC2)O[C@H]1CO,0.216% (inactive)
18,COc1ccc2oc(=O)cc(-c3cc4ccccc4o3)c2c1,-2.86% (inactive)
19,COc1cccc(-c2cnc3c(c2)C(=O)N([C@H](C)CO)C[C@@H](C)[C@H](CN(C)Cc2ccc(F)cc2)O3)c1,1.81% (inactive)
20,O=C(CN1CCSCC1)N/N=C/c1ccc(F)cc1,5% (inactive)
21,Cc1cc(CN(C)C(=O)c2cc(COc3ccc(C)c(C)c3)on2)n[nH]1,13.8% (inactive)

row,SMILES,reporter increase
1,C[C@H](CO)N1C[C@H](C)[C@H](CN(C)C(=O)Nc2ccc(C(F)(F)F)cc2)Oc2ccc(NC(=O)C3CC3)cc2C1=O,-3.98% (inactive)
2,COc1ccc(S(=O)(=O)Nc2cccc3c2O[C@@H](CN(C)C(=O)NC(C)C)[C@H](C)CN([C@@H](C)CO)C3=O)cc1,-7.18% (inactive)
3,COc1ccc2nc(N3C(=O)C(O)=C(C(=O)c4ccco4)C3c3ccco3)sc2c1 (configuration not stated),-10.8% (inactive)
4,COc1cc2ccccc2cc1C(=O)Nc1ccncc1,60% (active)
5,O=C(NCc1cccnc1)C(=O)Nc1nc(-c2ccccc2)cs1,38.2% (inactive)
6,O=C(Nc1ccc(C(=O)NCc2ccccc2Cl)cc1)C1=CSCCO1,44% (active)
7,Cc1cccc(C)c1NC(=O)COC(=O)c1c(C)nn(-c2ccccc2)c1C,-0.0425% (inactive)
8,Cc1c(C(=O)OCC(=O)N2CCCC2=O)oc2ccccc12,18.9% (inactive)
9,Cc1ccc(S(=O)(=O)NCC[C@@H]2CC[C@H](NC(=O)c3ccccn3)[C@H](CO)O2)cc1,1.61% (inactive)
10,C[C@@H]1CN([C@@H](C)CO)S(=O)(=O)c2ccc(C#Cc3ccccc3)cc2O[C@@H]1CN(C)C(=O)C1CC1,-5.48% (inactive)
11,CCC(=O)N1[C@H](C(=O)NCc2ccc(F)cc2)[C@@H](CO)[C@@H]2Cn3c(ccc(C4=CCCCC4)c3=O)[C@@H]21,-5.62% (inactive)
12,C[C@@H]1CN([C@H](C)CO)C(=O)CCCn2cc(nn2)CO[C@@H]1CN(C)Cc1ccc2cccnc2c1,-4.13% (inactive)
13,Cc1ccc(-c2nnc(SC(C)C#N)n2N)cc1 (configuration not stated),0.696% (inactive)
14,COc1cccc(NC(=O)CSc2nnc(-c3cccnc3)o2)c1,13.3% (inactive)
15,Cc1ccccc1S(=O)(=O)NCC[C@@H]1CC[C@H](NC(=O)C2CC2)[C@@H](CO)O1,-5.25% (inactive)
16,O=C(C[C@@H]1CC[C@H](NC(=O)C2CC2)[C@@H](CO)O1)NCc1ccncc1,-3.99% (inactive)
17,C[C@H](CO)N1C[C@H](C)[C@H](CN(C)Cc2ccc(C(F)(F)F)cc2)Oc2ccc(NC(=O)CCCCCC(=O)Nc3ccccc3N)cc2CC1=O,-12.1% (inactive)
18,Cc1ccc(NC(=O)CCCNC(=O)c2ccc(Cl)cc2)cc1S(=O)(=O)N1CCCCC1,-3.1% (inactive)
19,CN1CCN(C(=O)C[C@H]2C[C@H]3c4cc(NC(=O)C5CCC5)ccc4O[C@H]3[C@H](CO)O2)CC1,1.39% (inactive)
20,C[C@@H]1CN([C@@H](C)CO)C(=O)c2cc(NC(=O)Cc3ccccc3)ccc2O[C@@H](C)CCCCO[C@H]1CN(C)C(=O)Nc1cccc2ccccc12,1.67% (inactive)
21,O=C(C[C@H]1CC[C@H]2[C@@H](COC[C@@H](O)CN2S(=O)(=O)c2cccc(Cl)c2)O1)NC1CCCC1,0.9% (inactive)

row,SMILES,reporter increase
1,C[C@@H]1CN([C@@H](C)CO)C(=O)c2cccc(NC(=O)Nc3ccc(C(F)(F)F)cc3)c2O[C@@H]1CN(C)S(=O)(=O)c1cccs1,0.762% (inactive)
2,CCNC(=O)C[C@@H]1CC[C@H](NC(=O)NC2CCCCC2)[C@H](CO)O1,-1.71% (inactive)
3,COc1ccc(/C=C2/CCCc3ccccc3C2=O)cc1,23.6% (inactive)
4,CCC(=O)N(C)C[C@H]1Oc2ncc(-c3ccccc3OC)cc2C(=O)N([C@H](C)CO)C[C@H]1C,2.4% (inactive)
5,O=C(NCCc1ccc(F)cc1)c1ccc2nccnc2c1,-17.6% (inactive)
6,COc1cccc(CNC(=O)[C@@H]2[C@@H](CO)[C@@H]3Cn4c(ccc(-c5ccncc5)c4=O)[C@H]2N3C(C)=O)c1,5.45% (inactive)
7,Cn1cccc1C(=O)N1CCc2ccccc2C1,28.8% (inactive)
8,CCNC(=O)C[C@@H]1CC[C@@H]2[C@@H](COc3ccc(NC(=O)c4cccc(C(F)(F)F)c4)cc3C(=O)N2C)O1,3.63% (inactive)
9,CN1[C@@H]2CN(C(=O)c3ccc(F)cc3)c3ccccc3[C@@H]2[C@@H]1CO,2.63% (inactive)
10,O=C(Nc1ccon1)c1sc2ccccc2c1Cl,48.7% (active)
11,OCCCN1c2ccccc2Nc2nnc(-c3ccccc3)cc21,45.3% (active)
12,CN1/C(=C\C(=O)c2cccnc2Cl)C(C)(C)c2ccccc21,48.4% (active)
13,O=C(NC1=NCCS1)c1ccc(Cl)s1,56.6% (active)
14,CC(C)C#Cc1ccc2c(c1)O[C@@H](CN(C)C(=O)C1CC1)[C@H](C)CN([C@H](C)CO)S2(=O)=O,3.19% (inactive)
15,O=C(Nc1cccc(Cl)c1)N1C[C@@H]2[C@H](c3ccccc31)[C@H](CO)N2C(=O)C1CC1,-2.51% (inactive)
16,CNC[C@H]1OCCCC[C@@H](C)Oc2ccc(NC(=O)Cc3ccccc3)cc2C(=O)N([C@H](C)CO)C[C@@H]1C,-1.06% (inactive)
17,COc1ccccc1N1CCN(/N=C\C(Br)=C\c2ccccc2)CC1,24.6% (inactive)
18,COc1ccc(C(=O)Nc2sc(C)c(C)c2CN2CCOCC2)cc1,98.6% (active)
19,CCc1ccc(NC(=O)N2CCc3ccccc3C2)cc1,60.4% (active)
